# Assay outcomes from PubChem BioAssay.
# Sampled rows, rich in hits. Any-hit rate of the full collection: about 2.2%.
# BaF3 parental = reduces parental Ba/F3 cell viability, JAK2V617F counter-screen; 220,000 compounds, 1.1% hits; CellTiter-Glo ATP luminescence; inhibition, % at 5.6 µM;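 active means inhibition above a per-campaign cutoff, the mean inhibition of all tested compounds plus 3 SD, cut at about 27% in these data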
# KLF5 inh = kruppel-like factor 5 inhibition | DLD-1 KLF5 promoter-luciferase reporter, luminescence | inhibition, % at 5 µM | AID 1700 | 290,000 compounds, 0.23% hits;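 active means inhibition above a per-plate limit of that plate's mean compound inhibition plus 3 SD, cut at about 60% in these data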;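 further: higher means less KLF5 promoter-driven luciferase light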
# APP 5UTR inh = APP translation inhibition | 190,000 compounds, 0.82% hits | inhibition, % at 2 µM | AID 1285 | SH-SY5Y APP 5'UTR-luciferase reporter, luminescence;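 active means inhibition above a set limit, derived from the sample mean plus 3 SD, cut at about 45% in these data; inconclusive means one replicate passes the limit while the other fails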
# IEC-6 tox = IEC-6 cytotoxicity, counter-screen for KLF5 inhibitors; luminescence viability; inhibition, % at 5 µM; 290,000 compounds, 0.78% hits; AID 1825; in the data active means inhibition above about 22%
# Ba/F3 V617F tox = loss of viability in JAK2V617F-driven Ba/F3 cells; Ba/F3 EpoR-JAK2V617F viability, ATP luminescence; inhibition, % at 5.6 µM; 220,000 compounds, 1.1% hits;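 active means inhibition above the campaign mean plus 3 SD over all tested compounds, cut at about 24% in these data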;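 further: cytokine-independent growth of Ba/F3 cells driven by EpoR plus mutant JAK2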
# aSyn UTR inh = MLPCN primary screen, SNCA 5' untranslated region; alpha-synuclein 5'UTR reporter, inhibitor activity; 300,000 compounds, 0.82% hits; inhibition, % (tested at 7.5 µM); in the data active means inhibition above about 60%; inconclusive means no clear call, values can overlap the other calls;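 further: H4 neuroglioblastoma cells stably carrying SNCA 5'UTR luciferase fusion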
# Hits are given with their value; i = inactive; ? = inconclusive; nt = not tested or not shown.
SMILES,BaF3 parental,KLF5 inh,APP 5UTR inh,IEC-6 tox,Ba/F3 V617F tox,aSyn UTR inh
O=c1c2ccccc2ncn1-c1cccc([N+](=O)[O-])c1,nt,nt,nt,nt,nt,i
CC(=O)Nc1ccc(S(=O)(=O)N2c3ccccc3C(C)=CC2(C)C)cc1,64,93,89,88,64,121
Cc1ccc(-c2nc3cnccn3c2Nc2ccccc2)o1,nt,nt,i,nt,nt,i
COC(=O)CCn1[nH]c(=O)c2ccccc2c1=O,i,i,i,i,i,i
N=c1n(CCN2CCCC2)c2ccccc2n1CC(O)c1ccc(Cl)c(Cl)c1 (configuration not stated),104,i,i,101,102,i
CCC(C)[C@H](NC(=O)NC(C)C)C(=O)O (some centres not stated),92,i,i,i,i,i
CCOC(=O)CCC(=O)N1CCOCCN(C(=O)CCC(=O)OCC)CCOCC1,i,i,i,i,i,i
COc1ccc(/C=C/C(=O)NC(=S)NNC(=O)c2cccnc2)cc1,i,i,i,i,i,i
COc1ccc(C2N=C(N)N=C(N)N2c2ccc(C)cc2)cc1 (configuration not stated),i,i,i,i,i,i
C=CCC(C#Cc1ccccc1)[N+](C)(C)CC=C (configuration not stated),50,i,i,i,41,i
COc1ccc2oc(C(=O)OCC(=O)N3CCCC3=O)c(C)c2c1,nt,nt,nt,nt,nt,i
Cc1nc([N+](=O)[O-])c(Br)n1CC(=O)c1ccc(F)cc1,i,i,i,i,37,nt
CCC1(C)N=C(N)Nc2nc3cc(C)c(C)cc3n21 (configuration not stated),85,i,nt,i,73,i
O=C(NNC(=O)C1CCN(c2ncccn2)CC1)c1ccc(Cl)cc1,90,i,i,i,i,i
COc1ccc(C(=O)Nc2ccc3[nH]c(-c4cccc(OC)c4)cc(=O)c3c2)cc1,i,i,91,i,i,i
Cc1ccsc1/C=N/NC(=O)c1ccncc1,i,i,i,i,i,i
COc1ccc(/C=C/C2=CCN(Cc3ccc(OC)cc3)CC2)cc1,38,i,i,i,i,i
COc1ccc(CNC(=O)c2cc(-c3cc(C)ccc3O)n[nH]2)cc1,i,i,nt,i,i,i
COc1ccc(-c2csc(Nc3ccc(S(=O)(=O)Nc4cc(C)on4)cc3)n2)cc1,i,i,i,i,i,i
Cc1c(/C=N/n2cnnc2)c2ccccc2n1CCOc1ccccc1,i,i,i,i,i,i
O=C(c1ccccc1)c1ccc2nc(-c3ccc(NC(=O)c4ccccc4Br)cc3)[nH]c2c1,i,i,i,i,i,75
C=CCN1C(=O)/C(=C\C(C)=C\c2ccccc2)SC1=S,nt,i,nt,i,nt,i
CC(=O)c1cccc(NS(=O)(=O)c2cc3c(cc2C)NC(=O)CO3)c1,nt,i,nt,i,nt,i
Oc1ccc2ccccc2c1/C=N/Nc1nnc(-c2ncc[nH]2)c2ccccc12,i,i,i,i,i,102
COc1ccc(O)c(/C=N/NC(=S)Nc2cccc(S(=O)(=O)N(C)C)c2)c1,i,i,60,i,i,74
SMILES,BaF3 parental,KLF5 inh,APP 5UTR inh,IEC-6 tox,Ba/F3 V617F tox,aSyn UTR inh
Oc1c(CN2CCOCC2)cc(COCc2ccccc2)c2cccnc12,i,i,92,i,i,114
O=C(Nc1ccc(F)cc1)Nc1ccc(N2CCCC2)c(S(=O)(=O)Nc2ccccc2Cl)c1,i,i,i,i,i,i
Cc1c(CCC(=O)N2CCC(C(=O)O)(c3ccccc3)CC2)c(=O)oc2cc3oc4c(c3cc12)CCCC4,nt,i,nt,i,nt,67
O=C(NCCc1ccc(Cl)cc1)C1CCC(CNc2nc(=S)[nH]c3ccccc23)CC1 (configuration not stated),i,i,i,i,i,65
CCOC(=O)N1CCN(C(=O)CN(c2ccc(OCC)cc2)S(C)(=O)=O)CC1,i,i,i,i,i,i
O=C(O)Cc1c(C(=O)O)nnn1-c1ccc(Cl)cc1Cl,i,i,50,i,i,i
CCCCCCNC(=O)N[C@@H](C(=O)NCCC[C@H]1CN2C(=NC[C@@H]2Cc2ccccc2)N1CCc1cccc(OC)c1)C(C)C,nt,nt,nt,nt,nt,i
Cc1cccc(/C=C2\CCC(=C3SCCCS3)C2=O)c1,i,i,i,i,i,85
COC(=O)c1cc(Br)c(=O)n(Cc2ccncc2)c1,i,i,i,i,i,i
CCOc1c(S(=O)(=O)NC2CC(C)(C)NC(C)(C)C2)ccc(Cl)c1Cl,i,i,i,i,i,i
Oc1c(N=Nc2ccccn2)ccc2ccccc12,i,i,82,i,i,74
Cc1ccc(Nc2nc(N)nc(CN3CCC(C)CC3)n2)c(C)c1,89,i,i,i,i,i
COc1cccc(/C=C2\Oc3ccc(O)cc3C2=O)c1O,nt,i,nt,i,nt,83
CCCOc1ccc(-c2nnc(-c3ccco3)o2)cc1,i,i,i,i,i,65
C[N+]1=C(/C=C/Nc2ccccc2Cl)C(C)(C)c2ccccc21,63,i,i,i,59,i
Cc1ccc(C(=O)CN2C(=O)c3ccccc3S2(=O)=O)cc1,i,i,nt,i,i,109
Cc1c(Br)c(=O)oc2c(Br)c(O)c(O)cc12,i,i,i,i,i,i
CC1=NN(c2ccccc2)C(=O)/C1=C\C=C\c1ccccc1,i,i,nt,i,i,i
N#C/C(=N\Nc1cccc([N+](=O)[O-])c1)C(=O)c1ccc(Br)cc1,i,i,i,i,i,i
Cc1ccc(-c2csc3nc[nH]c(=S)c23)cc1C,i,i,i,i,i,i
COc1ccccc1NS(=O)(=O)c1cccc(C(=O)NC2CCN(Cc3ccccc3)CC2)c1,nt,nt,nt,nt,nt,83
COc1ccc(Cn2c(SCc3ccc(C)cc3)nc3cc(OC)c(OC)cc3c2=N)cc1Cl,i,i,i,i,i,119
Cc1ccc(C)c(NC(=S)N=Nc2c(O)n(C)c3ccc(S(=O)(=O)N4CCOCC4)cc23)c1,i,i,i,i,i,78
CC(C)COc1ccc(-c2nnc(-c3ccco3)o2)cc1,i,i,i,i,i,86
O=C(Nc1ccccc1)c1ccc[n+](Cc2ccc([N+](=O)[O-])cc2)c1,i,i,i,i,i,i
N#Cc1c(NC(=O)c2ccccc2)sc2c1CCCCC2,i,i,i,i,i,i
CC(=C\c1ccccc1)/C=C1/SC(=S)N(CCCC(=O)O)C1=O,nt,i,nt,i,nt,67
CCCCc1nnc(NC(=O)c2ccc(-n3cncn3)c([N+](=O)[O-])c2)s1,nt,nt,nt,nt,nt,i
CCOC(=O)c1c(NC(=O)C2C3CCC(O3)C2C(=O)O)sc2c1CCCC2 (configuration not stated),i,i,i,i,i,i
